Results filed as inconclusive are left out. Activity calls are given as the source filed them. Calls come from the whole dose curve; as a rule, active = well fitted cell-killing curve with a large enough effect; inconclusive = small, poorly fitted or top-dose-only effect, or effect the other way; inactive = no such curve, though single readings can be large or run the other way.
Assay: Quantitative High-Throughput drug screen in 47 multiple myeloma cell lines against the NCATS MIPE library collection: MM1S_ATCC cell viability assay (AID 1918980); note: nearly all actives have a fitted effect of over 45% in size
Settings: MM1S myeloma viability, CellTiter-Glo ATP luminescence, 48 h; series mostly up to 45.8 µM
Description: PI: Beverly A. Mock Ph.D.
Laboratory of Cancer Biology and Genetics,
Center for Cancer Research, National Cancer Institute,
National Institute of Health, Bethesda, Maryland
Drug resistance and disease progression are common in multiple myeloma (MM) patients, underscoring the need for new therapeutic combinations. […] We hypothesized that effective combinations would reduce MYC expression and enhance p16 activity. […] These preclinical data identify potentially useful drug combinations for evaluation in drug-resistant MM and reveal potential mechanisms of combined drug sensitivity.
Described herein is the primary MIPE qHTS used to cherrypick compounds. Validated compounds were then further tested for potential synergistic activiy.
[1] Peat TJ, Gaikwad SM, Dubois W, Gyabaah-Kessie N, Zhang S, Gorjifard S, Phyo Z, Andres M, Hughitt VK, Simpson RM, Miller MA, Girvin AT, Taylor A, Williams D, D'Antonio N, Zhang Y, Rajagopalan A, Flietner E, Wilson K, Zhang X, Shinn P, Klumpp-Thomas C, McKnight C, Itkin Z, Chen L, Kazandijian D, Zhang J, Michalowski AM, Simmons JK, Keats J, Thomas CJ, Mock BA. Drug combinations identified by high-throughput screening promote cell cycle transition and upregulate Smad pathways in myeloma. Cancer Lett. 2023 Aug 1;568:216284. doi: 10.1016/j.canlet.2023.216284. Epub 2023 Jun 24. PMID: 37356470; PMCID: PMC10408729.
SEQUENCE No. (e.g., 1, 2, 3, etc.); […] (e.g., Cells, Incubation, Reagent, etc.); VALUE and DESCRIPTION.
1; Cells; 5 uL; white, solid bottom 1536-well Greiner assay plate.
2; Compounds; 23 nL; Kalypsis pin tool (Wako USA) equipped with a 1536-well pin head to transfer to the assay plates.
3; Incubation; 48 hours; 37C incubation.
4; Reagent;5uL; CellTiter Glo (Promega).
5; Detector; 425V; Luminescence; Viewlux PerkinElmer.
NOTES (numbers refer to Sequence numbers above)
1. The cell-based screening methods employed in this study were like those previously published. Briefly, the corresponding myeloma cell lines were screened in 1,536-well plates with 500 cells, 5-uL per well for inhibition of cell viability (assessed by measuring ATP levels with CellTiterGlo).
2. NCATS MIPE 4.0 library of approved and investigational drugs were added using the Kalypsis pin tool. Wells treated with DMSO only for 100% viability and media only for 0% viability were used as controls.
3. The assay plates were covered and incubated for 48 hours in a 37C, 5% CO2 incubator with controlled humidity.
4. After 48 hours, CellTilter-GloTM luminescent substrate mix (Promega) reagent was added to the assay plate and plates we incubated for 5 min at room temperature.
5. Signal was measured as median relative luminescence units on a ViewLux (PerkinElmer) multiplate reader.
[1] Heske CM, Davis MI, Baumgart JT, Wilson K, Gormally MV, Chen L, Zhang X, Ceribelli M, Duveau DY, Guha R, Ferrer M, Arnaldez FI, Ji J, Tran HL, Zhang Y, Mendoza A, Helman LJ, Thomas CJ. Matrix Screen Identifies Synergistic Combination of PARP Inhibitors and Nicotinamide Phosphoribosyltransferase (NAMPT) Inhibitors in Ewing Sarcoma. Clin Cancer Res. 2017 Dec 1;23(23):7301-7311. doi: 10.1158/1078-0432.CCR-17-1121. Epub 2017 Sep 12. PMID: 28899971; PMCID: PMC6636827.
Potency is the fitted concentration of half-maximal effect.

| SMILES | Potency |
| --- | --- |
| O=C(O)Cc1cccc(OCCCN(Cc2cccc(C(F)(F)F)c2Cl)CC(c2ccccc2)c2ccccc2)c1 | 20.9 µM (active) |
| CCOC(=O)c1c(CSc2ccccc2)n(C)c2cc(Br)c(O)c(CN(C)C)c12 | 20.9 µM (active) |
| CCCCc1ccc(NS(=O)(=O)c2ccc(C)c(C(=O)N3CCN(c4cccc(C)c4C)CC3)c2)cc1 | 14.8 µM (active) |
| NC(=O)c1noc([C@H](CCCC2CCCCC2)CC(=O)NO)n1 | 16.6 µM (active) |
| CCC(c1ccc(O)cc1)C(CC)c1ccc(O)cc1 (stereo not given) | 4.69 µM (active) |
| NS(=O)(=O)c1ccc(Nc2nc(OCC3CCCCC3)c3[nH]cnc3n2)cc1 | 18.7 µM (active) |
| CC(C)C[C@H](NC(=O)c1cc2ccccc2s1)C(=O)N1CCN(C(=O)[C@H](CO)NS(=O)(=O)c2ccc(Cl)cc2Cl)CC1 | 23.5 µM (active) |
| CNC1CCC(N(Cc2cccc(-c3ccncc3)c2)C(=O)c2sc3ccccc3c2Cl)CC1 (stereo not given) | 20.9 µM (active) |
| CCC[C@H](Nc1nc(-c2ccc(NC(=O)NCC)c(OC)c2)ncc1C)c1cccnc1 | 0.0209 µM (active) |
| CCCCCCCCCCCCCCCC(=O)O[C@H]1[C@@H](O)[C@@H](O)[C@@H]([C@H](NC(=O)[C@@H]2C[C@@H](CCC)CN2C)[C@H](C)Cl)O[C@@H]1SC | 18.7 µM (active) |
| CN(C)c1nc(Cc2ccc(NC(=O)c3ccc(C(F)(F)F)cc3)cc2)nc(N(C)C)c1CC(=O)O | 2.96 µM (active) |
| CN(C(Cc1ccc(OS(=O)(=O)c2cccc3cnccc23)cc1)C(=O)N1CCN(c2ccccc2)CC1)S(=O)(=O)c1cccc2cnccc12 (stereo not given) | 5.26 µM (active) |
| CN1CCc2c(n(Cc3ccc(C(=O)NO)cc3)c3ccccc23)C1 | 16.6 µM (active) |
| COc1cc(N2CCN(C)CC2)ccc1Nc1nc(N)c(C(=O)c2c(Cl)cccc2Cl)s1 | 20.9 µM (active) |
| C[C@@]1(C(=O)Nc2ccc(F)nc2)CCCN1c1nc(Nc2cc(C3CC3)[nH]n2)c2cccn2n1 | 0.0469 µM (active) |
| CC1(C)C(N(O)C(=O)Nc2ccc(Cl)cc2)N(c2ccc(Cl)cc2)C(=O)N1CC(=O)NN=CC=Cc1ccc([N+](=O)[O-])o1 (stereo not given) | 9.35 µM (active) |
| Oc1ccc(C=Cc2cc(O)cc(O)c2)cc1 | 18.7 µM (active) |
| COc1cc2ncn(-c3cc(OCc4ccccc4S(C)(=O)=O)c(C#N)s3)c2cc1OC | 20.9 µM (active) |
| CC(C)c1c(C(=O)Nc2ccccc2)c(-c2ccccc2)c(-c2ccc(F)cc2)n1CC[C@H](O)C[C@@H](O)CC(=O)O | 16.6 µM (active) |
| COc1c(C)c2c(c(O)c1CC=C(C)CCC(=O)OCCN1CCOCC1)C(=O)OC2 | 6.62 µM (active) |

| SMILES | Potency |
| --- | --- |
| CN1N=C(N)c2cn([C@@H]3O[C@H](COP(=O)(O)O)[C@@H](O)[C@@H]3O)c3ncnc1c23 | 1.18 µM (active) |
| CN1CC(=O)NC1=NC(=O)Nc1cccc(Cl)c1 | 26.4 µM (active) |
| Cc1cc(CS(=O)(=O)c2ccccc2)cc(OCc2ccc(CN3CCC[C@H]3CO)cc2)c1 | 4.69 µM (active) |
| CN(C)N=Nc1nc[nH]c1C(N)=O | inactive |
| CO[C@H]1/C=C\O[C@@]2(C)Oc3c(C)c(O)c4c(O)c(c(C=NN5CCN(C6CCCC6)CC5)c(O)c4c3C2=O)NC(=O)C(C)=CC=C[C@H](C)[C@H](O)[C@@H](C)[C@@H](O)[C@@H](C)[C@H](OC(C)=O)[C@H]1C | 0.296 µM (active) |
| COc1ccc(Cn2ccc3ccc(C(=O)NO)cc32)cc1 | 16.6 µM (active) |
| Cc1cc(-c2ncc(CC(=O)Nc3ccc(-c4cnccn4)cn3)cc2C)ccn1 | 18.7 µM (active) |
| Nc1ncnc2c1c(-c1cccc(OCc3ccccc3)c1)cn2C1CC(CN2CCC2)C1 (stereo not given) | 2.96 µM (active) |
| C=CCc1cccc(C=NNC(=O)CN2CCN(Cc3ccccc3)CC2)c1O | 9.35 µM (active) |
| CNC(=O)[C@H](Cc1ccccc1)NC(=O)[C@H](CC(C)C)[C@H](CSc1cccs1)C(=O)NO | 26.4 µM (active) |
| CCCC1OC2C[C@@H]3[C@H]4CCC5=CC(=O)C=C[C@]5(C)[C@H]4C(O)C[C@]3(C)[C@]2(C(=O)CO)O1 (stereo not given in full) | 0.0743 µM (active) |
| CNC(=O)c1cc(Oc2ccc(NC(=O)Nc3ccc(Cl)c(C(F)(F)F)c3)c(F)c2)ccn1 | 2.09 µM (active) |
| COc1cc2nc(-c3cc(F)ccc3O)nc(N[C@@H]3CNC[C@@H]3C(C)(C)O)c2cc1OC | 18.7 µM (active) |
| O=c1[nH]c(=O)n([C@H]2C[C@@H](O)[C@@H](CO)O2)cc1C(F)(F)F | 10.5 µM (active) |
| CNC(=O)[C@H](CC1=CN=C2C=CCC=C12)NC(=O)[C@@H](CC(=O)NO)CC(C)C | 3.32 µM (active) |
| O=S(=O)(NCCNCC=Cc1ccc(Br)cc1)c1cccc2cnccc12 | 3.72 µM (active) |
| Cc1ccc(S(=O)(=O)Nc2nc3ccccc3nc2Nc2ccc3nsnc3c2)cc1 | 0.575 µM (active) |
| COc1cc2ncnc(Nc3cc(Br)c(O)c(Br)c3)c2cc1OC | 0.0026 µM (active) |
| CC[C@H](C=C[C@@H](C)[C@H]1CC[C@H]2[C@@H]3CC=C4C[C@@H](O)CC[C@]4(C)[C@@H]3CC[C@]12C)C(C)C | inactive |
| CN(C)CCOc1ccc(-c2nc(-c3ccc4c(c3)CCC4=NO)c(-c3ccncc3)[nH]2)cc1 | 18.7 µM (active) |

Source: PubChem BioAssay (NCATS)
